The text below walks through data of PubChem BioAssay.

For one test, the target named is Albumin (Bos taurus) (UniProt P02769). The test can be described thus: compounds binding labelled BSA control protein – biochemical, small-molecule microarray, Alexa647 label, 635/667 nm fluorescence, artefact control for SMM control protein annotation, profiling panel (AID 1118).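 Note: score merges 667 nm emission intensity and signal-to-noise per printed compound spot.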 The settings on record: BSA-A647 binding, fluorescence 635 nm, higher = more signal.
Sequence of Albumin (Bos taurus) (P02769 whole entry, looked up): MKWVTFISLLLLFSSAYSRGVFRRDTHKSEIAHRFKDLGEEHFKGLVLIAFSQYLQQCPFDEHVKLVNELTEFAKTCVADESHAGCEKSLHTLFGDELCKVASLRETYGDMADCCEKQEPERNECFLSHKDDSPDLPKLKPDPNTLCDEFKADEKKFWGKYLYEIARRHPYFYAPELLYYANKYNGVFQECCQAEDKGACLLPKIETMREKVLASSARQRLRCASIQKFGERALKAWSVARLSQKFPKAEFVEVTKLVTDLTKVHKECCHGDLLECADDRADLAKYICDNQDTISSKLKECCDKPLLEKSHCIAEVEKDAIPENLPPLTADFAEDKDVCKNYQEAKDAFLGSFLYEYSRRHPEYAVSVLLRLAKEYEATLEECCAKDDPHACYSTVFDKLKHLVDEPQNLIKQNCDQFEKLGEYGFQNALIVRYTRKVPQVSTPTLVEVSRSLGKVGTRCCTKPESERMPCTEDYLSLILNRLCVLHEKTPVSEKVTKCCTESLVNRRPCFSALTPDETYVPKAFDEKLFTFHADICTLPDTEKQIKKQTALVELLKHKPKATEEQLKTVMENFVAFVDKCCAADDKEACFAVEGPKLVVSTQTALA
Test [1] is described as follows: probe aXIP binding to arrayed compounds – biochemical, NeuroSMM set, 635/667 nm fluorescence, primary screen (AID 1119).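 Note: probe is the protein aXip251-270 applied at 1 µg/mL to compound-printed slides; binding of probe to printed compounds measured as 667 nm fluorescence plus signal to noise.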 Particulars: small-molecule microarray, higher = more signal, called active from +8 up or from −8 down.
A short description of test [2]: probe aNOTCH3 binding on compound microarray – biochemical, small-molecule microarray, 635/667 nm fluorescence, primary screen (AID 1120).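 Note: probe is a biotin-tagged antibody raised against NOTCH3 rather than NOTCH3 protein; score merges spot fluorescence near 667 nm with spot signal to noise.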 The settings on record: higher = more signal.
Test [3] in a line: probe aNOTCH2 binding on compound microarray – biochemical, small-molecule microarray, 635/667 nm fluorescence, primary screen (AID 1121).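 Note: score merges feature fluorescence read at 667 nm with its signal to noise.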 Particulars: higher = more signal.
Test [4] addresses Carbonic anhydrase 2 (Homo sapiens) (UniProt P00918). The test can be described thus: compounds binding carbonic anhydrase 2 – biochemical, small-molecule microarray, Alexa647-labelled CAII, profiling panel (AID 1122). The settings on record: CAII-A647 binding fluorescence, higher = more signal.
A short description of test [5]: COS7 lysate on small-molecule microarray, probe aHis, 635 nm (AID 1123).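 Note: z-score combines 667nm fluorescence intensity with signal-to-noise per printed compound spot.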 The settings on record: COS7 cell lysate, fluorescence, higher = more signal.
Test [6] is described as follows: probe aLAP1 signal on lysate-treated microarray – cell lysate, small-molecule microarray, COS7 lysate, primary screen (AID 1124).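 Note: lysate comes from COS7 cells expressing LAP1 and is applied at 0.3 µg/mL; score merges spot fluorescence near 667 nm with signal-to-noise over triplicate slides.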 Particulars: probe aLAP1, fluorescence, higher = more signal.
Another test relates to Sam68 (KHDRBS1). The test can be described thus: compounds binding KHDRBS1 protein – biochemical, small-molecule microarray, 635 nm fluorescence, primary screen (AID 1125).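 Note: score merges 667 nm channel intensity with signal to noise over triplicate slides.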 Particulars: higher = more signal.
The test system of test [7] is Chordin-like protein 2 (CHRDL2). The test can be described thus: compounds binding chordin-like 2 – biochemical, small-molecule microarray, 635 nm fluorescence, primary screen (AID 1126).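 Note: printed compound slides probed with Chrdl2 protein at 4 µg/mL for 1 h at 4 C; score merges 667 nm emission intensity with signal to noise over three replicate slides.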 The settings on record: fluorescence 635 nm, higher = more signal.
Test [8] concerns the target Concanavalin-A (Canavalia ensiformis) (UniProt P02866). The test can be described thus: compounds binding concanavalin A lectin – biochemical, small-molecule microarray, Alexa647 label, 635 nm, artefact control for SMM control protein annotation, primary screen (AID 1127).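 Note: z combines 667 nm emission intensity with signal-to-noise across three replicate slides.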 Particulars: ConA-A647 binding fluorescence, higher = more signal.

Active and inactive are the calls of the source.

Sequence of Concanavalin-A (Canavalia ensiformis) (P02866 whole entry, looked up): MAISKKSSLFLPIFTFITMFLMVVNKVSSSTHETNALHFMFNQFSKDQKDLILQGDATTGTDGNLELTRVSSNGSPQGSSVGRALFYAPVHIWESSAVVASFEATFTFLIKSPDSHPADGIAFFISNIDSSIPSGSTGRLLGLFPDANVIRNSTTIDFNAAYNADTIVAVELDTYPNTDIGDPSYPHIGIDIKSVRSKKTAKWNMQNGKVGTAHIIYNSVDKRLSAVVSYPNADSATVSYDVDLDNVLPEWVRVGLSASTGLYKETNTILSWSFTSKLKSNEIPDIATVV

For `CCOC(=O)NN=C1C[C@@H](O)[C@@H](O)[C@@H]2[C@@H]3C(=O)N(Cc4ccccc4)C(=O)[C@@H]3CC[C@H]12`, the composite z-score with Albumin (Bos taurus) was -0.182; in [2] it was -0.183; in [3] it was -0.174; in test [4] it was 0.542; in [5] it was 0.307; in test [6], -0.4. Further, the composite z-score is -0.0882 in the test on Sam68 (KHDRBS1), 0.194 in test [7] and 1.12 in [8]. The composite Z-score in test [1] was -0.374 (inactive).

On to `CO[C@H]1COC(=O)[C@H](C)NC(=O)CC=C[C@@H](C)[C@H](OC)COC(=O)[C@@H](OCc2ccccc2)C=C[C@@H]1C`, for which the composite z-score with Albumin (Bos taurus) was -0.744; in test [2], -0.068; in [3], -0.0657; in [4], -0.722; in test [5] it was -0.724; in test [6], -0.198. Also, the figures for the composite z-score (in the test on Sam68 (KHDRBS1); in test [7]; in test [8]) were -0.206, 1.06 and -0.909, respectively. Also, in test [1], the composite Z-score is -0.0157 (inactive).

Consider `CO[C@H](C1CCCCC1)[C@H](C)C=CCC(=O)OCCCc1ccccc1`, for which the composite z-score with Albumin (Bos taurus) was -0.553; in [2], -0.125; in test [3] it was -0.0751; in [4], -0.3; in [5] it was -0.856; in test [6] it was -0.133. The composite z-score is -0.53 with Sam68 (KHDRBS1), 0.562 in [7] and -0.394 in test [8]. Besides, in [1], the composite Z-score is 0.349 (inactive).

`CO[C@H]1COC(=O)CCC[C@@H](C)[C@H](OC)COC(=O)[C@@H](C)NC(=O)CC=C[C@@H]1C`: the composite z-score with Albumin (Bos taurus) was -0.46; in test [2], -0.0647; in [3] it was -0.134; in test [4] it was -0.716; in [5], -1.8; in test [6], -0.126. The values for the composite z-score (in the test on Sam68 (KHDRBS1); in [7]; in [8]) were 0.186, 1.45 and -0.456, respectively. For the same compound, the composite Z-score in [1] is 0.667 (inactive).

Consider `CCOC(=O)[C@H](CC(C)C)NC(=O)CCC1CC(OC(=O)NCc2cccc3ccccc23)CC2(CCCC(COC(=O)NCCc3ccc(Cl)cc3)O2)O1` (stereo not given in full), for which the composite z-score in the test with Albumin (Bos taurus) is 0.332; in test [2], 0.0203; in [3] it was -0.164; in test [4] it was 0.151; in test [5], 0.416; in test [6] it was -0.175. The figures for the composite z-score (in the test with Sam68 (KHDRBS1); in test [7]; in test [8]) were 0.456, 0.439 and 0.0711, respectively. Moreover, in test [1], the composite Z-score was -0.536 (inactive).

On to `O=c1n(Cc2cc3c(cc2Cl)OCO3)c(=O)n2n1CC[C@@H]1C(=NOCc3ccccc3)[C@H]3O[C@H]3[C@@H](O)[C@@H]12`, for which the composite z-score with Albumin (Bos taurus) is 0.0524; in [2] it was 0.106; in test [3], -0.0495; in test [4], 0.177; in [5], 0.155; in test [6], 0.708. For the same compound, the composite z-score in the test on Sam68 (KHDRBS1) is 0.529; in test [7], 0.6; in test [8] it was 0.223. Besides, the composite Z-score in test [1] was 0.0993 (inactive).

`COC(=O)CC=C[C@@H](C)[C@H](OCc1cccc(-c2ccccc2)c1)C1CCCCC1`: the composite z-score in the test with Albumin (Bos taurus) was 0.0024; in test [2], -0.195; in test [3], -0.109; in [4], 0.942; in test [5], -0.159; in test [6] it was 0.0206. Also, the composite z-score in the test with Sam68 (KHDRBS1) was -0.679; in test [7], 1.23; in [8], 0.923. In addition, the composite Z-score in [1] was 0.369 (inactive).

Regarding `CON=C[C@@H](NS(=O)(=O)c1ccc(C)cc1)[C@H](C)C=CCC(=O)OC`, the composite z-score with Albumin (Bos taurus) was -0.625; in test [2] it was -0.0173; in test [3], -0.14; in test [4], -0.374; in [5] it was 0.0154; in test [6], 0.22. Besides, the values for the composite z-score (in the test with Sam68 (KHDRBS1); in test [7]; in [8]) were -1.35, 1.26 and -0.0082, respectively. Also, in [1], the composite Z-score was -0.722 (inactive).

With `C[C@H]1CC[C@H]2C(=O)OC(CO)CN2[C@@H]1c1ccc(Br)cc1` (stereo not given in full), the composite z-score is 0.0691 with Albumin (Bos taurus); -0.0647 in test [2]; -0.192 in [3]; -0.244 in test [4]; -0.416 in [5]; -0.311 in [6]. For the same compound, the composite z-score with Sam68 (KHDRBS1) is 0.253; in test [7] it was 0.453; in test [8] it was -0.17. For the same compound, the composite Z-score in test [1] is 0.456 (inactive).

For the compound `C#CCCCON=C1[C@H]2CCn3c(=O)n(-c4ccccc4)c(=O)n3[C@H]2[C@H](O)[C@@H]2O[C@H]12`, the composite z-score with Albumin (Bos taurus) is 0.37; in test [2], -0.0601; in test [3] it was -0.142; in test [4], -0.181; in test [5], -0.169; in [6], -0.0252. For the same compound, the composite z-score with Sam68 (KHDRBS1) worked out at 0.131; in [7] it was 0.609; in [8] it was 0.184. Also, in [1], the composite Z-score was -0.377 (inactive).

As for `CCOC(=O)[C@H](Cc1ccccc1)NC(=O)CCC1CC(OC(=O)NCCc2ccc(F)cc2)CC2(CCCC(COC(=O)NCC3CCCCC3)O2)O1` (stereo not given in full), the composite z-score in the test with Albumin (Bos taurus) was 0.505; in [2] it was 0.18; in test [3] it was -0.0294; in test [4], 0.192; in [5], 0.822; in test [6], 0.236. The composite z-score stood at 1.3 in the test on Sam68 (KHDRBS1), 0.74 in test [7] and 1.07 in test [8]. Further, the composite Z-score in [1] was -0.539 (inactive).

On to `CC(C)=CCCC(C)=CCON=C1C[C@@H](O)[C@@H](O)[C@@H]2[C@@H]3C(=O)N(C4CCCCC4)C(=O)[C@@H]3CC[C@@H]12`, for which the composite z-score with Albumin (Bos taurus) was 0.0108; in test [2], -0.0048; in test [3], -0.13; in test [4], 0.276; in [5], -0.112; in test [6], 0.0694. Further, the figures for the composite z-score (with Sam68 (KHDRBS1); in test [7]; in test [8]) were 0.493, 1.01 and 0.124, respectively. Further, in test [1], the composite Z-score was 0.244 (inactive).

As to `CC(=O)OC[C@H]1O[C@H](CCON=C2[C@H]3CCn4c(=O)n(-c5ccccc5)c(=O)n4[C@H]3[C@H](O)[C@@H]3O[C@H]23)C=C[C@@H]1OC(C)=O`, the composite z-score was 0.378 with Albumin (Bos taurus); 0.348 in [2]; 0.088 in test [3]; 0.127 in test [4]; 0.343 in test [5]; -0.0654 in test [6]. In addition, the figures for the composite z-score (with Sam68 (KHDRBS1); in [7]; in test [8]) were 0.283, 0.47 and -0.0333, respectively. Besides, the composite Z-score in test [1] was 0.22 (inactive).
